Screening results (PubChem BioAssay)
TWEAK Fn14 block = inhibitors of TWEAK-Fn14 signaling, primary screen, luciferase reporter cells, uHTS | TWEAK-stimulated Fn14 reporter cells, luciferase luminescence, 8 h | actives 2% (n = 360,000) | inhibition, % at 10 µM; in the data active = inhibition above about 50%
HSF1 inhib = HSF1 inhibitors in luciferase reporter cells, primary screen, cell-based, NIH3T3, luminescence. activity change, negative = inhibition, % at 7.5 µM (by protocol). actives 0.77% (n = 300,000). AID 2098, 2009. NIH3T3-HGL HSE-luciferase, MG132-induced, luminescence 8 h; hits give low values;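 active = more than half of replicate wells show activity change below -50%, luminescence cut by over half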;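 note: luciferase reports HSF-1 transcriptional activity via heat shock element; 0% = median of DMSO wells and -100% = zero luminescence signal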
LMP1 NFkB inh = EBV LMP1-driven NF-kappaB luciferase reporter inhibitors, primary screen, cell-based, luminescence, single point; LMP1-induced NF-kappaB luciferase reporter cells; inhibition, % at 12.5 µM; actives 0.69% (n = 350,000); in the data active = inhibition above about 41%;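 note: 0% = neutral control wells and 100% = reference inhibitor control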
HSP90 inh = HSP90 inhibitors, primary screen, cell lysate, luminescence; Heat shock protein HSP 90 (rabbit reticulocyte lysate; luciferase refolding); Rabbit reticulocyte lysate, luciferase refolding luminescence, 3 h; inhibition, % at 5.6 µM; actives 0.91% (n = 290,000); AID 1789, 2009;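 active = inhibition above the screen-wide mean plus 3 SD, computed separately per campaign, cut at about 16% in these data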;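 note: 0% = DMSO wells and 100% = 60 µM geldanamycin wells; inhibitors lower the luminescence because luciferase stays unfolded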
HSF1 activator = HSF-1 activators, primary screen, NIH3T3-HGL cells, MG132 stress, luminescence, single point; activation, % at 9 µM; actives 1.7% (n = 300,000); NIH3T3-HGL HSF-1 luciferase reporter, 8 h; 100% = twice DMSO control signal;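 active = mean replicate activation of at least 50% with a set share of replicates each reaching 50%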;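 note: 0% = median of the neutral control wells and 100% = twice that signal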
TROY NFkB inh = inhibitors of TROY-driven NF-kB signaling, primary screen, Q293 LMP1-TROYcd cells, NF-kB luciferase, uHTS; Q293 LMP1-TROYcd NF-kB luciferase reporter, 4 h; inhibition, % at 10 µM; actives 0.98% (n = 360,000); AID 1347056, 2019;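 active = compounds whose plate-normalised and pattern-corrected inhibition of the luciferase reporter signal at the single screening dose is 50% or more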
An asterisk follows results filed as active; x = no result shown; ! = a repeat was not active. This is a sample that favours compounds with a hit; in the whole collection about 4.7% have one here.

SMILES	TWEAK Fn14 block	HSF1 inhib	LMP1 NFkB inh	HSP90 inh	HSF1 activator	TROY NFkB inh
CCc1cc2c(COC(=O)c3cccc(NS(C)(=O)=O)c3)cc(=O)oc2cc1O	55*	-7	2	4	4	53*
Cc1cccc(N(Cc2cc3ccccc3[nH]c2=O)C(=O)c2cccs2)c1	-11	-24	-2	3	-38	6
Cc1sc(N=Nc2ccc(N(C)C)cc2)[n+]([O-])c1C	61*	x	-22	x	x	63*
c1ccc(COc2cccc(-c3cc4nc(NCc5cccs5)ccn4n3)c2)cc1	9	x	x	x	x	-23
COc1cc(/C=C2\SC(=O)N(Cc3ccc(Cl)cc3)C2=O)cc([N+](=O)[O-])c1O	56*	x	0	0	x	55*
CCCCCCCNC(=O)c1cc(-c2ccncc2)nc2ccccc12	7	43	-3	1	68*	-6
O=C(NCc1ccccc1)Nc1nnc([C@@H]2C[C@H](O)[C@@H](CO)O2)s1	6	x	x	x	x	-11
Cc1nc(C)c(-c2ccc(SCc3ccc([N+](=O)[O-])cc3)nn2)s1	-24	28	-5	-1	52*	-17
CC1=C(C(=O)N2CCCCCC2)CC(CC(=O)NC2CCCCC2)C(=O)N1Cc1ccc(F)cc1 (stereo not given)	17	x	x	x	x	20
COc1ccc(-c2nnc3ccc(SCC(=O)NCC4CCCO4)nn23)cc1 (stereo not given)	8	30	7	10	95*	-7
COc1ccccc1-c1noc2c1C(=O)NCC2	10	x	-6	x	x	4
CC(=O)c1cccc2c1OC(C)C(=O)N2Cc1ccc(Cl)cc1 (stereo not given)	15	x	x	x	x	8
CS(=O)(=O)N1CCc2cc(-c3csc(NC(=O)Cc4cccs4)n3)ccc21	80*	-7	10	-3	-3	19
Cc1ccc(Cl)cc1NC(=O)COC(=O)C12CC3CC(CC(C3)C1)C2	67*!	2	1	8	20	4
CC(OC(=O)[C@H](C)N=C1NS(=O)(=O)c2ccccc21)C(=O)Nc1ccc(F)c(F)c1F (stereo not given in full)	-7	x	-3	x	x	20
COc1ccc(NC(=O)C#Cc2ccccc2)cc1OC	95*	13	-14	-2	26	-3
O=C1CC(c2ccc(Cl)cc2)n2nc(NS(=O)(=O)c3ccc(F)cc3)nc2N1 (stereo not given)	5	15	1	0	64*	-6
O=C(N/N=C/c1c(O)ccc2ccccc12)c1ccc(Br)o1	20	2	61*	-6	23	12
COc1cc(/C=C/c2cc(OC(C)=O)c3ccccc3n2)c(OC(C)=O)c([N+](=O)[O-])c1	4	-10	3	6	-16	-9
CC1(C(=O)NS(=O)(=O)c2ccccc2Cl)CCN1C(=O)CCc1cccs1 (stereo not given)	8	x	x	x	x	2
CC1=C/C(=N\NC(=O)c2cccs2)CC(C)(C)C1	-11	54	-9	-2	62*	-11
O=C(CSc1nnc(COc2ccc3c(c2)CCCC3)o1)Nc1ccc(F)cc1	-21	-58*	3	2	-67	-10
O=C(Nc1cc(C(F)(F)F)cc(C(F)(F)F)c1)O[C@@H]1c2ccccc2[C@@H]2Cc3csc[n+]3[C@H]12	34	x	x	x	x	6
CC1=CC(=C2C(=O)c3ccccc3C2=O)C=C(C)N1C	10	14	-18	-1	23	-21
O=C(c1ccc2ccccc2c1)c1cccc(F)c1C(=O)O	-4	x	5	x	x	-13
CN1CCN(C(=O)/C(=C/c2ccc([N+](=O)[O-])cc2)NC(=O)c2ccccc2)CC1	54*	-9	-1	-4	-23	3
Cc1cccc(C)c1NCc1nnc(SCC(=O)Nc2nc(-c3ccccc3)cs2)n1-c1ccccc1	1	24	-4	-2	60*	-4
CCCC(=O)N1CCCC1(C)C(=O)Nc1cc(C)ccc1C (stereo not given)	10	x	x	x	x	5
CCCS(=O)(=O)NC(=O)C1(C)CCCN(C(=O)c2ccc3c(c2)OCO3)C1 (stereo not given)	0	x	x	x	x	1
CCOC(=O)C(=Cc1ccc(-n2ccnc2)cc1)C(=O)OCC	96*	72	26	1	128*	64*
